Source: PubChem BioAssay
Only some compounds are listed: those with a hit (about 9.2% of all), similar ones and a draw of the others.
ELG1 genotoxic: qHTS screen for small molecules that induce genotoxicity in human embryonic kidney (HEK293T) cells expressing luciferase-tagged ELG1 | HEK293T ELG1-luciferase reporter, luminescence, 16 h | Potency, µM (highest dose often 46 µM), for the others: top-dose activity change, positive = activation, most hits filed as activators | 1.3% of 330,000 active | AID 504466, 2011; note: % of control where 0% means no effect; nearly all actives have a fitted effect of over 60% in size
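16 hr compound incubation (37 °C, 5% CO2) of HEK293T cells carrying luciferase-tagged ELG1; luciferase then measured by ONE-Glo luminescence after 30 min at RT.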
Rab9 prom act: qHTS Assay for Rab9 Promoter Activators | Huh7 Rab9 promoter-luciferase reporter, luminescence, 24 h | Potency, µM (top dose mostly 9.22 µM), for the others: top-dose activation, negative = inhibition, actives largely listed as activators | 2.8% of 320,000 active; note: % of control where 0% means no effect; nearly all actives have a fitted effect of over 60% in size
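Using Huh7 cells stably transfected with Rab9 promoter–luciferase, compounds were incubated 24 h at 37 °C, 5% CO2; luciferase luminescence was read 10 min after reagent addition.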
NPC1 prom act: qHTS Assay for NPC1 Promoter Activators; Huh7 NPC1 promoter luciferase reporter, 24 h; Potency, µM (highest dose often 9.22 µM), without a hit: top-dose activation, most hits filed as activators; 2.4% of 320,000 active; AID 485313, 2010; note: % of control where 0% means no effect; nearly all actives have a fitted effect of over 60% in size
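Stably transfected Huh7 (NPC1 promoter→luciferase), 1500 cells/well in Opti-MEM + 10% FBS, 2 h settle, then compound 24 h at 37 °C. Luminescence after 10 min with Amplite reagent.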
FLuc modulator: qHTS profiling assay for firefly luciferase inhibitor/activator using purifed enzyme and Km concentrations of substrates (counterscreen for miR-21 project); AID 588342, 2011; 6.9% of 360,000 active; Luciferin 4-monooxygenase (Photinus pyralis), P08659; Potency, µM (titrated, usually from 57.5 µM), for inactives: at the highest dose activity change, negative = inhibition, actives largely listed as inhibitors; purified FLuc, Km substrates, luminescence inhibition;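 note: plate controls were vehicle for no effect and reference inhibitor for full effect; nearly all actives have a fitted effect of over 55% in size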
Target sequence (P08659 whole entry, looked up): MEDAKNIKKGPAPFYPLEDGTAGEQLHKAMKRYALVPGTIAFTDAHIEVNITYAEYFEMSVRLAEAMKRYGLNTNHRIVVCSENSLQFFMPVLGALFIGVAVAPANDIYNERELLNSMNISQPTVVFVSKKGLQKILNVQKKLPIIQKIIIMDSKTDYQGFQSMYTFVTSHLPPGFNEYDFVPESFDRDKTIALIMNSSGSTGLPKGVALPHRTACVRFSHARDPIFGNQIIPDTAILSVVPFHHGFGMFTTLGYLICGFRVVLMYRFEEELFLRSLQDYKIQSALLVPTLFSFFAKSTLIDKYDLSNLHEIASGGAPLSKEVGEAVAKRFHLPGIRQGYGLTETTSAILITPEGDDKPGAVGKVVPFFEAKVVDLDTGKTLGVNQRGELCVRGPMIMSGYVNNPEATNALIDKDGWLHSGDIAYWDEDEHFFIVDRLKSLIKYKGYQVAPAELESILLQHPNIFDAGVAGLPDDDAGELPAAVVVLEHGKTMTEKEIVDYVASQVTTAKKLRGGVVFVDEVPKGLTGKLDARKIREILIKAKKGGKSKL
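Purified P. pyralis luciferase, 10 nM final, with Km-level 10 uM D-luciferin and 10 uM ATP in 50 mM Tris acetate pH 7.5, 10 mM Mg acetate, 0.01% Tween-20, 0.05% BSA; 6-point qHTS titration about 60 µM downward; luminescence read.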
ELG1 repair inh: qHTS screen for small molecules that inhibit ELG1-dependent DNA repair in human embryonic kidney (HEK293T) cells expressing luciferase-tagged ELG1. AID 504467, 2011. Potency, µM (series often up to 46.1 µM), for inactives: at the highest dose activity change, negative = inhibition, most hits filed as inhibitors. 2.3% of 330,000 active. HEK293T ELG1-luciferase reporter, luminescence, 16 h; DNA damage induced by 5-fluorouridine; note: % is set by controls: 0 for no effect and ±100 for the full control effect; nearly all actives have a fitted effect of over 55% in size
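Cells (2,000 per well) received 5-fluorouridine plus test compound or DMSO and were incubated 16 hr at 37 °C, 5% CO2. Luciferase activity was read by luminescence 30 min after ONE-Glo addition; signal suppression marked inhibition of damage-induced ELG1 function.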
SMN2 splice enh: qHTS Assay for Enhancers of SMN2 Splice Variant Expression; HEK293 SMN2-luciferase splicing reporter, luminescence, 30-36 h; Potency, µM (doses to about 46.1 µM), inactives show top-dose activity change, positive = activation, usual class: activators; 2.8% of 210,000 active; AID 1458, 2008; note: % of control where 0% means no effect; nearly all actives have a fitted effect of over 55% in size
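qHTS luciferase splicing reporter: luminescence rises when SMN2 exon 7 is included in transfected HEK293 cells. Compound exposure lasted 30-36 h at 37C, with 4.5 mM final sodium butyrate as control, followed by a ONE-Glo read.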
The depositor's hits bear a star; u = inconclusive; x = no result given. Calls come from the whole dose curve; as a rule, active = well fitted curve in the direction sought with a large enough effect; inconclusive = small, poorly fitted or top-dose-only effect, or another doubt; inactive = no such curve, though single readings can be large; an effect the other way counts as inactive or inconclusive. Potency is the fitted concentration of half-maximal effect.

SMILES	ELG1 genotoxic	Rab9 prom act	NPC1 prom act	FLuc modulator	ELG1 repair inh	SMN2 splice enh
Cc1cc(C(=O)N/N=C/c2ccc(C)s2)n[nH]1	u	3.2µM*	4µM*	u	u	x
CC(=O)c1cccc(NC(=O)N2CCCc3ccccc32)c1	6%	12%	9%	u	u	0%
Cc1cccc(NS(=O)(=O)c2cccc(C(=O)N3CCN(C/C=C/c4ccccc4)CC3)c2)c1	-11%	-11%	-7%	5%	u	x
O=C(COc1ccccc1Cl)Nc1ccc2c(c1)OCCO2	4.1µM*	1.6µM*	4µM*	4.8µM*	u	x
COc1ccccc1CCNC(=O)Cn1c(=O)oc2ccccc21	-8%	4%	-7%	15µM*	1%	x
O=C(Nc1cn(-c2ccccc2)nc1-c1cccs1)c1ccco1	0%	-7%	13%	17µM*	-3%	2%
CCN(CC)CCOC(=O)c1ccc(NC(=O)c2cn(-c3ccccc3)nc2-c2cccs2)cc1	u	19%	9%	6µM*	u	-100%
Cc1ccc2c(c1)N(C(=O)CCC(=O)NCCCN1CC(C)CC(C)C1)CCO2 (stereo not drawn)	-1%	-8%	-4%	-1%	-1%	x
Cc1ccc(C(=O)NCC(c2ccco2)N2CCc3ccccc32)cc1 (stereo not drawn)	6%	-2%	-1%	3%	-11%	x
Cn1ccnc1SCC(=O)Nc1ccc(Br)cc1C(F)(F)F	u	19%	26%	-25%	u	x
Cc1c(C(=O)Nc2ccccn2)sc2nc3n(c(=O)c12)CCC3	u	0.89µM*	1.3µM*	9.5µM*	u	x
O=C(N/N=C\c1coc2ccccc2c1=O)c1ccco1	-8%	-2%	-6%	-27%	-3%	x
C=CCn1c(C)cc(C2=NNC(=NC(C)(C)C)SC2)c1C	0.58µM*	u	u	0.34µM*	u	-90%
Cc1ccc(C)c(SCC(=O)N(C)CC(=O)Nc2ccc(N3CCOCC3)cc2)c1	-2%	-4%	-4%	2%	0%	x
CCCC(=O)n1nc(-c2ccco2)nc1SCc1ccccc1	8%	17%	13%	9.5µM*	u	u
Cc1ccc(NC(=O)c2cccc(S(=O)(=O)N3CCN(c4ccc(F)cc4)CC3)c2)nc1	-5%	-12%	-8%	4%	u	x
COc1ccc(Cl)cc1C(=O)NNC(=O)COC(=O)CCN=C1NS(=O)(=O)c2ccccc21	-2%	-1%	-1%	2%	8%	x
Cc1ccc(CC2CC(=O)N(c3nc4ccccc4s3)C2=O)cc1 (stereo not drawn)	0%	-9%	-1%	27µM*	3%	x
COc1ccc(CNC(=O)C(C#N)c2nc3ccccc3nc2N2CCCC2)cc1 (stereo not drawn)	0%	2%	1%	1%	5.8µM*	-19%
CCc1ccc(-c2nc(SCC(=O)N(CC)C3CCS(=O)(=O)C3)n[nH]2)cc1 (stereo not drawn)	9%	u	21%	3.4µM*	u	x
CCCNC(=O)c1c(N)n(-c2cccc(OC)c2)c2nc3ccccc3nc12	-10%	2%	-2%	2%	16µM*	-10%
Cc1ccc(N=C2NC(=O)/C(=C\c3ccco3)S2)cc1	u	u	u	17µM*	u	16%
Cc1occc1C(=O)N/N=C/c1ccc(N(C)C)cc1	u	0.11µM*	0.32µM*	1.2µM*	u	x
CC1(C)Cc2c(cnn2-c2ccc(F)cc2)C(NC(=O)CCc2ccncc2)C1 (stereo not drawn)	13%	16%	16%	u	u	x
O=C(CSc1nc2ccsc2c(=O)n1Cc1ccc(F)cc1)NCc1ccc(Cl)cc1	x	x	x	2%	x	x
SMILES	ELG1 genotoxic	Rab9 prom act	NPC1 prom act	FLuc modulator	ELG1 repair inh	SMN2 splice enh
CC(C)(C)c1ccc(NC(=O)c2ccc(=O)[nH]n2)cc1	u	0.79µM*	0.71µM*	3µM*	u	x
COc1ccc(OC)c(S(=O)(=O)CC(O)CS(=O)(=O)c2ccccc2)c1 (stereo not drawn)	1%	3%	9%	2%	12%	x
CC(C)CCNC(=O)c1ccc(-c2ccccc2)cc1	u	3.5µM*	u	9.5µM*	u	7.9µM*
COCCn1c(=O)[nH]c2cc(C(=O)Nc3cc(OC)c(OC)c(OC)c3)ccc2c1=O	-25%	3%	-3%	0%	u	x
CCOC(=O)C1CCC(CN(Cc2c(Cl)cccc2Cl)S(=O)(=O)c2ccc(F)cc2)CC1 (stereo not drawn)	x	x	x	-3%	x	x
O=C(Nc1sc2c(c1C(=O)N1CCOCC1)CCCCC2)c1cccnc1	3%	-5%	-2%	4%	-3%	-9%
C/C(=N/NS(=O)(=O)c1ccc(Cl)cc1)c1cccc(NC(=O)c2ccncc2)c1	-2%	0%	-4%	-17%	3%	x
CCc1ccc(-c2cc(C(=O)NN3CCOCC3)c3ccccc3n2)s1	10%	1%	1%	7.6µM*	u	12%
CSc1ccc(CCNC(=O)CCc2c(C)nc3ncnn3c2C)cc1	x	x	x	2%	x	-5%
CCOC(=O)/C(C#N)=C/c1ccc(-c2ccsc2C(=O)OC)o1	16%	2.5µM*	u	-18%	u	6%
Cc1noc(/C=C/c2ccccn2)c1[N+](=O)[O-]	-32%	-16%	-29%	u	18µM*	x
Cc1ccc(-c2noc(CN(C(=O)c3ccc(C(C)(C)C)cc3)C(C)C)n2)cc1	x	x	x	-2%	x	2%
O=C(O)c1ccc(-c2nnn(Cc3ccccc3F)n2)cc1	5%	-3%	3%	-4%	8%	x
COc1ccc(NC(=O)/C=C/c2cccc(Br)c2)cn1	-12%	u	u	13µM*	u	x
Cc1cc(C)c2c(C)c(C(=O)N3CCC(c4nc5ccccc5s4)CC3)oc2c1	x	x	x	-17%	x	x
COc1ccc(OC)c(C(=O)Cn2nnc(-c3ccc(N4CCOCC4)cc3)n2)c1	-7%	1%	0%	9.5µM*	u	x
CCOC(=O)c1cc(-c2ccc(OC)cc2)n(CCC(=O)NC2CCCCC2)c1C	x	x	x	-9%	x	x
